These results are taken from ChEMBL document CHEMBL3988442, “University of Dundee, Small-Polar-MMV Screening Library” (2021).

The structures appear in SMILES notation. Among all 69,000 compounds or so, about 420 (0.61%) showed an effect of 50% or more. Many of the other results were omitted from the sample, so strong results are more common in it than they were.

This test deals with T1, Histidine--tRNA ligase (Leishmania infantum) (UniProt A4I591).
T1 sequence (whole entry): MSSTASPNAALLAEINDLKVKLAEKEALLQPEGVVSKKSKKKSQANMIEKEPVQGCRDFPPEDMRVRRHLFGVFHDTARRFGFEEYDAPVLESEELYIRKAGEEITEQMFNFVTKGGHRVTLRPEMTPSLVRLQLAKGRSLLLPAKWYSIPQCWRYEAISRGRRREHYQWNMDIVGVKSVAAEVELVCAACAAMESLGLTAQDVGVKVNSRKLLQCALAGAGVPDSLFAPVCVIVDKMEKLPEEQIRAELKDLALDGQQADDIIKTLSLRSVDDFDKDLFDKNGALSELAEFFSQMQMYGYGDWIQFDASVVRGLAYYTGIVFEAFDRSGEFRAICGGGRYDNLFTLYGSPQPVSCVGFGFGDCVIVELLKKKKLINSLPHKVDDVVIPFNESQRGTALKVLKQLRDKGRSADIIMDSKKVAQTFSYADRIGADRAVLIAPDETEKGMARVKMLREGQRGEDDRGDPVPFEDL
As to the kind of experiment: Leishmania infantum Histidine tRNA synthetase (LdHisRS). Type of test: functional. Also on record: scale not given: in the data most compounds retested in dose-response had high values. The note with it: 30 µM.
Consider `Cc1nnc([C@@H]2CC[C@@H]3[C@@H](CCN3C3CCOCC3)O2)o1`, for which the Percent Effect worked out at 2.63%.
The value for `CNc1nc2c(s1)C(c1ccc(F)cc1Cl)CC(=O)N2` (centres undefined) was 7.5%; that for `c1ccc(Cn2ccnc2CNCC2CCCN2c2cccnn2)cc1` (centres undefined) was 5.36%; that for `O=C1[C@H]2CC[C@H](CN(C3CSCCSC3)C2)N1Cc1cscn1` was 11.4%.
To `Cn1cc(C(C)(O)CNC(=O)c2cc(Br)cn2C)cn1` (centres undefined) belongs 25.5%.
To `Cc1cnc(C(=O)N2C[C@H]3CC[C@@H]2CN(c2cnccn2)C3)cn1` belongs 18.6%.
With `Cc1ccc(OCCC(=O)NC2CC(=O)N(C)C2)cc1C` (centres undefined), the Percent Effect was 12.7%.
The value for `FC1(F)CCN(Cc2cccnc2)CC12CCN(c1ccccc1)C2` (centres undefined) was 57.3%.
The value for `Cn1cccc1C(=O)N1C[C@@H]2CCCO[C@@H]2[C@H](N2CCOCC2)C1` was 17.5%; that for `CC(C)NC(=O)c1sc2ccccc2c1[C@H]1CC[C@H](CN)CC1` was 8.45%; that for `Cc1nnc(NCC2(c3ccccc3)CC2)c(C#N)c1C` was 9.62%.
The value for `O=C(Cc1ccco1)N1C[C@H]2CCC[C@@]2(COc2cccnc2)C1` was 24%; that for `CN1CCO[C@@H]2CN(C(=O)NCc3ccccc3)CC[C@@H]2C1` was 4.54%.
Turning to `Cc1nnc(NCC(c2ccco2)N(C)C)c(C#N)c1C` (centres undefined), the Percent Effect came to 54.8%.
The value for `COc1ccc2c(c1)CC(NCc1cccc(NC(C)=O)c1)CC2` (centres undefined) was 43.6%; that for `CC(CNC(=O)c1cnccn1)Oc1ccc(F)cc1` (centres undefined) was 5.31%.
In the case of `COc1ccccc1S(=O)(=O)N1CCN(C)[C@@H]2CS(=O)(=O)C[C@@H]21`, the Percent Effect was found to be -6.67%.
For `CCS(=O)(=O)c1ccc(N2CCC(N)CC2)cc1`, the Percent Effect is 11.6%.
To `O=C1CC[C@@H]2[C@@H](CCN2C(=O)c2ccsc2)N1Cc1ccncc1` belongs 14.7%; to `COCCN1CCCn2cnc(CNC3CCCC3)c2C1`, 77.8%; to `O=C(Nc1cccn(CC(F)(F)F)c1=O)c1ccncc1F`, 17.1%.
To `c1ccc(Cc2noc(CN3CCc4cncnc4C3)n2)cc1` belongs 43%; to `COc1cc(N2C[C@H]3CN(C(=O)c4cnccn4)C[C@H]3C2)ncn1`, 5.26%; to `NCCc1cccc(CN2CCN(c3cccc(Cl)c3)C(=O)C2)c1`, 14.8%.
To `Cc1cnc(C(=O)N(CCN(C)C)Cc2ccc(Cl)cc2)cn1` belongs 24%; to `Cc1noc(C)c1CNc1ccc2nc(C3CC3)sc2c1`, 75.9%; to `Cc1n[nH]c(C)c1-c1cc(-c2ccc[nH]2)nc(N)c1C#N`, 27.5%.
Regarding `COCCN1C(=O)C[C@H]2[C@H]1CCN2C(=O)c1ccc[nH]1`, the Percent Effect came to 22.6%.
The value for `c1cncc(CN2CC[C@@H]3O[C@H](COCCN4CCCC4)CC[C@@H]32)c1` was 16%.
The value for `Cc1nccc(-c2cccc(NCC(=O)N3CCCCCCC3)c2)n1` was -19.7%; that for `Cc1c(CN2CCOCC2)c(O)n(CCc2ccccc2)c(=O)c1C#N` was 60.5%; that for `Cc1cc(N2CCOCC2)ccc1NC(C)c1nc(C(C)C)no1` (centres undefined) was 39.1%.
As for `Cn1ccnc1CN1C(=O)CO[C@H]2CN(CCCc3ccccc3)C[C@H]21`, the Percent Effect was determined as 17.6%.
With `COCCN1C[C@@H]2CN(Cc3ccc(C)s3)CCC[C@]2(C(=O)O)C1`, the Percent Effect is -8.18%.
To `COC[C@@H]1CC[C@H]2[C@H](CCN2S(=O)(=O)c2cccc(F)c2)O1` belongs 2.65%; to `NCCc1cccc(CN2CCN(c3ccccc3)C(=O)C2)c1`, 55.7%; to `O=C(c1ccco1)N1C[C@H]2CCCN(Cc3ccc(F)cc3)[C@H]2C1`, 10.9%.
The value for `O=C1CO[C@H]2CN(S(=O)(=O)c3ccccc3)C[C@H]2N1Cc1ccccc1` was 25%; that for `CCS(=O)(=O)c1cccc(C(=O)Nc2cccc3c2C(=O)N(C)C3=O)c1` was 21.5%.
Regarding `Cn1nc2c(cc1=O)CN(Cc1nc(-c3ccsc3)no1)CC2`, the Percent Effect was found to be 27.6%.
To `Cc1cc(C(=O)N2C[C@H]3CC[C@@H]2CN(C)C3)ccc1Cl` belongs 7.14%; to `Cc1ccccc1OCC1CCCN(c2cc(N)nc(N)n2)C1` (centres undefined), 72.3%; to `c1ccc(-c2noc(CN3CCc4cncnc4C3)n2)nc1`, 36%.
The value for `Cc1ccc(C(=O)N2C[C@@H]3[C@@H](C2)OCC(=O)N3Cc2cccnc2)o1` was 22.1%.
The value for `CCc1ccc(-c2c(C)c(-c3cnn(C)c3)nc(N)c2C#N)o1` was 19.7%.
For `Cn1cc(NC(=O)N2CCCC2c2ccccn2)ccc1=O` (centres undefined), the Percent Effect worked out at 108%.
`CNc1cc(C)nc(-c2cc(NC3CCNCC3)nc3[nH]ccc23)n1`: the Percent Effect was 32.6%.
To `Cc1cnc(N2CCN(C)CC2)nc1-c1ccnn1C` belongs 7.84%; to `c1ccc(-c2cc(CN3CCCC(Cn4cncn4)C3)on2)cc1` (centres undefined), 8.55%.
To `Cc1noc(C)c1CC(=O)N1CCC(Nc2cccnn2)CC1` belongs 12.5%; to `Cc1ccoc1C(=O)N1CCO[C@H]2[C@H](OCC3CCOCC3)CC[C@@H]21`, 7.55%; to `CN(C)CCn1c(=O)oc2ccc(NC(=O)N3CCCCCC3)cc21`, 59.8%.
The value for `CN(Cc1ccsc1)C(=O)Nc1ccc(S(C)(=O)=O)cc1` was 11.9%.
As to `COCC(=O)N1CC[C@H]2N(C)CC[C@@]2(C(=O)Nc2ccccc2)CC1`, the Percent Effect was 15.4%.
